For assay [1], the target named is Cytochrome P450 2C19 (Homo sapiens) (UniProt P33261). The assay can be described thus: qHTS for inhibitors of CYP2C19 against the NCATS DSHEA and TCM libraries (AID 1919974).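 Note: luminescence from luciferin released by CYP2C19 oxidation of a pro-luciferin substrate; potency is the fitted concentration of half-maximal effect.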 In outline: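 Luminescent P450-Glo format: compounds preincubated 15 min with enzyme and luciferin substrate, reaction run 30-45 min after NADPH regeneration solution. Intraplate controls: ketoconazole for CYP3A4 and CYP2C19, sulfaphenazole for CYP2C9.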

A short description of assay [2]: Cell Viability - BJ (AID 421; calls by dose curve;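 note: potency is the fitted concentration of half-maximal effect; cells exposed to compound for 40 hours at 37 °C before readout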). The settings on record: BJ fibroblast viability, qHTS. In outline:
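Cytotoxicity in human BJ foreskin fibroblasts is scored as loss of cellular ATP after a 40-hour exposure, measured by luciferase luminescence. Controls are DMSO and 100 uM tamoxifen.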

Assay [3] is described as follows: Cell Viability - Hek293 (AID 427;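 active = compounds whose dose-response curve shows a full or clear partial loss of cell viability, called from curve shape rather than a numeric limit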;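 note: potency is the fitted concentration of half-maximal effect; cells exposed to compound for 40 hours at 37 °C before reading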). To be noted: qHTS. In outline:
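qHTS, human embryonic kidney (adenovirus-transformed) cells; 40 hr cpd, 37 °C; CellTiter-Glo ATP luminescence. Norm: DMSO = 0, 100 uM tamoxifen = 100% inhibition. Hill-fit AC50.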

In assay [4] the target is Cytochrome P450 3A4 (Homo sapiens) (UniProt P08684). Put plainly: qHTS Assay for Inhibitors and Substrates of Cytochrome P450 3A4 (AID 884). Note: % is set by controls: 0 for no effect and ±100 for the full control effect; nearly all actives have a fitted effect of over 50% in size. A digest of the protocol:
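20 nM human CYP3A4 with 25 uM Luciferin-PPXE (at KM) in 200 mM KPO4, preincubated 10 min with compound; NADPH regeneration started a 60 min RT reaction. Luciferin detected by luminescence, normalized to 57 uM ketoconazole as full inhibition.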

A short description of assay [5]: qHTS Assay for Identification of Small Molecule Inducers of Hypoxia Response (AID 2120; active = well fitted curve in the direction sought with a large enough effect in the signal ratio, with a control signal flat, not every such curve was filed as active; the % refers to the signal ratio; note: 0% is about no effect). In outline: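 HRE-bla ME-180 cells in Opti-MEM with 0.5% dialyzed FBS, pre-plated 4-5 h, then compound titration for 17 h at 37 degrees Celsius. CCF4 loaded 2.5 h at room temperature; 460/530 nm ratio gave %Activity and AC50 for induction.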
Assay [6] is described as follows: qHTS assay for small molecule antagonists of retinoid X receptor alpha signaling (AID 588546).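 Note: cells stimulated with 9-cis-retinoic acid as agonist; % is set by controls: 0 for no effect and ±100 for the full control effect.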 To be noted: HEK293T RXRa-UAS-bla, beta-lactamase ratio, antagonist mode; measured here: W530 green channel, cytotoxicity proxy. A digest of the protocol:
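Beta-lactamase reporter inhibition, read as CCF4 fluorescence ratio (ex 405, em 460/530 nm) after 2 h at RT. HEK293T UAS-bla cells, 2500/well, were stimulated with 9-cis-RA at 500 or 100 nM final alongside test compound for 18 h at 37 C.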

A short description of assay [7]: qHTS assay for environmental chemicals that activate the Aryl hydrocarbon Receptor (AhR) signaling pathway (AID 651777). Note: % of control where 0% means no effect; nearly all actives have a fitted effect of over 15% in size. To be noted: 1A2-DRE human hepatoma cells, luciferase, 24 h; activation: stronger effect = higher value. A digest of the protocol:
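Luminescence read-out: One-Glo added for 30 min at RT after 24 hr compound treatment (37 C, 5% CO2) of human hepatoma cells expressing a DRE/CYP1A2 promoter–luciferase reporter; increased signal indicates AhR activation.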

Assay [8] addresses Peroxisome proliferator-activated receptor alpha (Homo sapiens) (UniProt Q07869). Put plainly: qHTS assay for small molecule agonists of the peroxisome proliferator-activated receptor alpha (PPARalpha) signaling pathway (AID 651778). Note: % of control where 0% means no effect. To be noted: PathHunter PPARalpha complementation, chemiluminescence, 6 h; max response: stronger effect = higher value. A digest of the protocol: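 Enzyme-fragment complementation assay in which ligand-bound PPARalpha translocates and forms an active enzyme that generates chemiluminescence. Cells were plated overnight, exposed to compound for 6 hr at 37 C, and then given detection reagent for 60 min at room temperature.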

The nature of assay [9]: qHTS assay for small molecule agonists of the antioxidant response element (ARE) signaling pathway measured by Nrf2-dependant transcriptional activity - cell viability counter screen (AID 720653; active = well fitted curve in the direction sought with a large enough effect in the repeat runs; an effect the other way counts as inactive or inconclusive; note: % is set by controls: 0 for no effect and ±100 for the full control effect). The settings on record: ARE-bla HepG2 viability, CellTiter-Glo ATP luminescence, 16 h; max response: stronger effect = lower value. In outline: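 ARE-bla HepG2 cells treated with compounds for 16 h at 37C; this counter screen measures viability as intracellular ATP by CellTiter-Glo luminescence after 30 min at room temperature.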

Assay [10] can be described thus: qHTS assay for cell viability of HEK293 cells (AID 743288). Note: % is set by controls: 0 for no effect and ±100 for the full control effect; nearly all actives have a fitted effect of over 50% in size. To be noted: ATP luminescence (CellTiter-Glo), 18 h; max response: stronger effect = lower value. In outline: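 The Tox21 protocol used parental HEK293 cells treated for 18 h at 37 C with compounds delivered by pintool; ATP-coupled luminescence after 30 min at room temperature gave viability.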
Assay [11] deals with Glutathione peroxidase 1 (Homo sapiens) (UniProt P07203). The assay can be described thus: Primary qHTS Assay for Inhibitors of Recombinant Selenoprotein Glutathione Peroxidase 1 (GPX1) (AID 1845191). Note: nearly all actives have a fitted effect of over 65% in size. A digest of the protocol:
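GR-coupled assay: compounds preincubated 30 min at room temperature with GPX1, then reaction started with CHP; final 10 nM GPX1, 1 mM GSH, 0.5 mM CHP, 0.5 mM NADPH, 100 nM GR, 0.01% BSA, pH 7.5 Tris buffer. NADPH fluorescence (340/450 nm) read at 0 and 15 min.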

Assay [12] concerns the target Lysosomal acid glucosylceramidase (Homo sapiens) (UniProt P04062). Put plainly: Glucocerebrosidase-p2 (AID 348; in the data active = potency below about 10 µM; note: potency is the fitted concentration of half-maximal effect). To be noted: purified GBA, blue fluorogenic substrate, 40 min. A digest of the protocol:
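Compounds titrated from 0.6 nM upwards against 0.2 nM enzyme in pH 5.9 citric acid/KH2PO4, taurocholate, tween-20; blue fluorogenic substrate 80 uM, 40 min room temperature, stopped and read Ex 365/Em 440 for AC50.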

For assay [13], the target named is Cytochrome P450 1A2 (Homo sapiens) (UniProt P05177). The assay can be described thus: p450-cyp1a2 (AID 410; calls by dose curve; note: potency is the fitted concentration of half-maximal effect). In outline: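 20nM CYP1A2 with 100uM Luciferin-ME (at Km) in 100mM KPO4; compound preincubated 10 min, NADPH regeneration added, 60 min at room temperature. Luciferin quantified by luminescence after detection reagent; normalized to 57 uM furafylline.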

In assay [14] the target is Glucocorticoid receptor (Homo sapiens) (UniProt P04150). The assay can be described thus: GR-EFC Redistribution (AID 451; calls by dose curve; note: potency is the fitted concentration of half-maximal effect). The settings on record: CHO-K1 GR-EFC translocation, beta-gal luminescence, 2 h. In outline: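 CHO-K1 cells expressing nuclear EA and GR-ED fragments of b-gal; compounds titrated up to 46 uM final, 2 h at 37 C. GR nuclear translocation read as complemented b-gal luminescence after 1 h RT detection.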

Assay [15] deals with 3',5'-cyclic-AMP phosphodiesterase 4B (Homo sapiens) (UniProt Q07343). Put plainly: qHTS Assay for Inhibitors of PDE-IV (AID 607; active = well fitted activation curve with a large enough effect in the main read-out, with a control signal flat, not every such curve was filed as active; note: % of control where 0% means no effect). A digest of the protocol: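 The readout is membrane depolarisation from a cAMP-sensing CNG channel, detected with a potential dye at ex 535/em 590. Cells were HEK293-derived (endogenous PDE-IV) at 1000 cells/well, titrated up to 22.9 uM final.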

Assay [16] addresses Cytochrome P450 3A4 (Homo sapiens) (UniProt P08684). Put plainly: qHTS Assay for Activators of Cytochrome P450 3A4 (AID 885). Note: nearly all actives have a fitted effect of over 65% in size. In outline:
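Steps: enzyme/substrate mix dispensed; compound added, 10 min RT; NADPH regeneration solution added, 60 min RT; luciferin detection buffer stops reaction; 20 min later luminescence measured.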

Assay [17] is described as follows: AP1 Signaling Pathway (AID 357; active = well fitted curve in either direction with a large enough effect, not every such curve was filed as active;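 note: ME-180 reporter cells stimulated with EGF at its EC50 level; % is set by controls: 0 for no effect and ±100 for the full control effect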). To be noted: ME-180 (cervical carcinoma) AP-1-bla reporter, EGF-induced, beta-lactamase ratio, 5 h; at 7.69 µM (top of the series) unless noted. A digest of the protocol:
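In this screen, ME-180 cells in Opti-MEM with 0.5% dialyzed FBS received EC50 EGF and compound titrations for 5 h. AP-1 reporter beta-lactamase was detected via CCF4 ratio, giving AC50 for positive and negative modulators.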

Assay [18] is described as follows: NFAT Signaling Pathway (AID 444; active = well fitted curve in either direction with a large enough effect, not every such curve was filed as active;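 note: carbachol stimulus at about its EC50 of 1 µM final; % is set by controls: 0 for no effect and ±100 for the full control effect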). To be noted: Jurkat NFAT-bla M1, carbachol, beta-lactamase ratio, 5 h; at 7.69 µM (top of the series) unless noted. In outline: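 Jurkat cells with NFAT-driven β-lactamase reporter and co-expressed M1 receptor, stimulated with carbachol (final 1 uM, ~EC50), compound titration, 5 h at 37 °C. CCF4 loaded 1 h at RT; 460/530 nm ratio gave %activity and AC50.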

Assay [19] has as its target Cytochrome P450 2C19 (Homo sapiens) (UniProt P33261). Put plainly: qHTS Assay for Inhibitors and Substrates of Cytochrome P450 2C19 (AID 899). Note: % is set by controls: 0 for no effect and ±100 for the full control effect; nearly all actives have a fitted effect of over 60% in size. In outline: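 5 nM human CYP2C19 with 10uM Luciferin-H EGE (at KM) in 50mM KPO4, compound preincubated 10 min at 37C, then NADPH regeneration for 60 min at 37C. Luciferin read by luminescence after detection reagent; normalized to 57uM ketoconazole as full inhibition.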

Inconclusive results are not listed. The source made the active and inactive calls. Unless noted, calls come from the whole dose curve; as a rule, active = well fitted curve in the direction sought with a large enough effect; inconclusive = small, poorly fitted or top-dose-only effect, or another doubt; inactive = no such curve, though single readings can be large; an effect the other way counts as inactive or inconclusive. A value given as a limit tells only on which side of the number the result lay.

Chain of Cytochrome P450 3A4 (Homo sapiens) (P08684 whole entry, looked up): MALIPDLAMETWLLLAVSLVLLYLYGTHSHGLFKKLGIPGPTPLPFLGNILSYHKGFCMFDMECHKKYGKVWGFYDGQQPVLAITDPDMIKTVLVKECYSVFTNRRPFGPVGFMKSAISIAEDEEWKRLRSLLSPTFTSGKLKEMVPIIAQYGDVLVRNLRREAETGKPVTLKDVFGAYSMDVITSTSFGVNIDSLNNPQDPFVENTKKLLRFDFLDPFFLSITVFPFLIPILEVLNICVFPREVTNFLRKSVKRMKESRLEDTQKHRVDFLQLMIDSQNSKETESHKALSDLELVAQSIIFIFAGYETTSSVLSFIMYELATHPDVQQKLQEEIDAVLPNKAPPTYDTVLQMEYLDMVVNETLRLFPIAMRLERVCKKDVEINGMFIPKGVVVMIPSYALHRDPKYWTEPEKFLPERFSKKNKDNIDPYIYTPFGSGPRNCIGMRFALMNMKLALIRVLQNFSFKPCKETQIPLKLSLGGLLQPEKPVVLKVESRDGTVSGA
Chain of Lysosomal acid glucosylceramidase (Homo sapiens) (P04062 whole entry, looked up): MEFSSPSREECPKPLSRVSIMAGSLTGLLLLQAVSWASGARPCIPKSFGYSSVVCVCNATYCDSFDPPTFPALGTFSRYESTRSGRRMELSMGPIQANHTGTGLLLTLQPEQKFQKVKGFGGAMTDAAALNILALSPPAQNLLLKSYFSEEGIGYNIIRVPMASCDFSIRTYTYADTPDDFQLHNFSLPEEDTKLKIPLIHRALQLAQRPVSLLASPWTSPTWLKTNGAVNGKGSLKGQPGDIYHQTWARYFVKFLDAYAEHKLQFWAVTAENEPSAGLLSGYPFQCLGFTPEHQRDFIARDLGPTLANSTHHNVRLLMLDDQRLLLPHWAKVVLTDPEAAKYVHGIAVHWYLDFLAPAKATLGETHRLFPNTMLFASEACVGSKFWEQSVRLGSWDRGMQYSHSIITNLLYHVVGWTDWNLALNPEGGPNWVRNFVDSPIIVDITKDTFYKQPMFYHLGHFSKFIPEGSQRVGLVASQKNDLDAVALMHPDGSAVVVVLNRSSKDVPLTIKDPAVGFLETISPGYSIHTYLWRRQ
Chain of 3',5'-cyclic-AMP phosphodiesterase 4B (Homo sapiens) (Q07343 whole entry, looked up): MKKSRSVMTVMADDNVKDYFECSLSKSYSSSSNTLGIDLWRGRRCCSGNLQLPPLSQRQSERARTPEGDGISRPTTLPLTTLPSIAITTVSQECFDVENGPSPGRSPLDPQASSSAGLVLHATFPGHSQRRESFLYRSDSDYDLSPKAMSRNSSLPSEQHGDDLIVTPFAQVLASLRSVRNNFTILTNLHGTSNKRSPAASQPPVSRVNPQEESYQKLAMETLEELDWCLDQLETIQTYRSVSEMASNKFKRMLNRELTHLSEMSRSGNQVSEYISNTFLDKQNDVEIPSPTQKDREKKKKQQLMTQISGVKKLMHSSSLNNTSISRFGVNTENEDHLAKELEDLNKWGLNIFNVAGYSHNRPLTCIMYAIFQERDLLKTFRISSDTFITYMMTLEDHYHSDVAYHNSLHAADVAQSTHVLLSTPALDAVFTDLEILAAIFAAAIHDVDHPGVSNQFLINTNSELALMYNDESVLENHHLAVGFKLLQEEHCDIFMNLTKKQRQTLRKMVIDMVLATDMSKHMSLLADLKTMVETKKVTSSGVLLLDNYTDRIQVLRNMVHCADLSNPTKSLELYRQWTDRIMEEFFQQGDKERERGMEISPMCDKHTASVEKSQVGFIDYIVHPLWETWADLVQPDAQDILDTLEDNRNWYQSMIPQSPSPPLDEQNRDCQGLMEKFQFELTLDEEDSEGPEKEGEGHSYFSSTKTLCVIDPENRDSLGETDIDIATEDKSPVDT
Chain of Cytochrome P450 2C19 (Homo sapiens) (P33261 whole entry, looked up): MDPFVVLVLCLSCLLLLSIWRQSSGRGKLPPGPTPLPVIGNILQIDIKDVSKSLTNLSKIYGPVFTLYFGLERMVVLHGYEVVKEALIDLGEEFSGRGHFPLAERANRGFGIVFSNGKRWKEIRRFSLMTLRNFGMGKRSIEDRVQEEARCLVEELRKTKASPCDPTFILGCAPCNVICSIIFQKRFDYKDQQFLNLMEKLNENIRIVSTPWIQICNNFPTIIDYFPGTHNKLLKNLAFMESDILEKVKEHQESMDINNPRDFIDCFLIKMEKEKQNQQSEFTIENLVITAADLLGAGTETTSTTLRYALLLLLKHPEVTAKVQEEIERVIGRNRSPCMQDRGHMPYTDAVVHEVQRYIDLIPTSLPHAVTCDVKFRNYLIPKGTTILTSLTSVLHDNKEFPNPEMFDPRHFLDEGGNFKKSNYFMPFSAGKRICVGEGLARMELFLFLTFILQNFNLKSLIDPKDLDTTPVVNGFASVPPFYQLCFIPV
Chain of Glutathione peroxidase 1 (Homo sapiens) (P07203 whole entry, looked up): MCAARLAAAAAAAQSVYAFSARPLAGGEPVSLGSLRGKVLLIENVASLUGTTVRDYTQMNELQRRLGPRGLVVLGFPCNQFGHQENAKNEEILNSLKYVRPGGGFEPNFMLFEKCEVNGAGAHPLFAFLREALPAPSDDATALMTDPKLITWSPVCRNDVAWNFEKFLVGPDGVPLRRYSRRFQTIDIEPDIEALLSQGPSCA
Chain of Glucocorticoid receptor (Homo sapiens) (P04150 whole entry, looked up, the tested form may be a part): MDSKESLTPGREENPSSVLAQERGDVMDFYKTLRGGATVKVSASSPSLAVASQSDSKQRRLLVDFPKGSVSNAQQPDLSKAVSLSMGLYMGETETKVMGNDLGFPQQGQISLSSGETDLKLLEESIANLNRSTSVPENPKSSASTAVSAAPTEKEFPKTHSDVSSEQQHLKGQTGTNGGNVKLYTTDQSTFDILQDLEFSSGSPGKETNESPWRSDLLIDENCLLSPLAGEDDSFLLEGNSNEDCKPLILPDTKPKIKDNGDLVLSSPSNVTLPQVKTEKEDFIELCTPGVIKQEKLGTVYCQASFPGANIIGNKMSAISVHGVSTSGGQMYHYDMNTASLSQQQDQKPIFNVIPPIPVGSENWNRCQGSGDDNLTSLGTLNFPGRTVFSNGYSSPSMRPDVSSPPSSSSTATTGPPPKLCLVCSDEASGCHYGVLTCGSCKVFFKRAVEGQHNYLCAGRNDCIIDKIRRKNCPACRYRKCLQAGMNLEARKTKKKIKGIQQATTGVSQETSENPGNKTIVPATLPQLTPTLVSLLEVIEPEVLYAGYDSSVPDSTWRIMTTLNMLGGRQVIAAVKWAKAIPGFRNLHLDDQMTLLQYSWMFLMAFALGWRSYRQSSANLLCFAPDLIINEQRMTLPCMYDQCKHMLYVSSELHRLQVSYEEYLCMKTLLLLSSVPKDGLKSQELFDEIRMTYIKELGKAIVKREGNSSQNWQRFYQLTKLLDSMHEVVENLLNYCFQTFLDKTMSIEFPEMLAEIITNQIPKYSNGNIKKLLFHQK
Chain of Cytochrome P450 1A2 (Homo sapiens) (P05177 whole entry, looked up): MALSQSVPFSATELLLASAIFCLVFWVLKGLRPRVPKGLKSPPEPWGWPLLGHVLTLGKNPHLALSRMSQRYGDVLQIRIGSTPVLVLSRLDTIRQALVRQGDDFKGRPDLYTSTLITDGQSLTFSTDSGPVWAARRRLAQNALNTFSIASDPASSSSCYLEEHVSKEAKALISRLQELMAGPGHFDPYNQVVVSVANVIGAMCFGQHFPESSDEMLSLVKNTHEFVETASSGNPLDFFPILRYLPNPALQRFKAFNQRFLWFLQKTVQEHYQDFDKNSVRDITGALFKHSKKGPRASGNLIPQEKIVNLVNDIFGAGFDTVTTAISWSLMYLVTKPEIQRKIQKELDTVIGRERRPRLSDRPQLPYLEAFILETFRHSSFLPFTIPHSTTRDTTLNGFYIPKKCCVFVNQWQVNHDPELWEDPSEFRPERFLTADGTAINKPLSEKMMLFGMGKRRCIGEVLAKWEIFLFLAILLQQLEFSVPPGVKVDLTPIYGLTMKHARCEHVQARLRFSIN
Chain of Peroxisome proliferator-activated receptor alpha (Homo sapiens) (Q07869 whole entry, looked up, the tested form may be a part): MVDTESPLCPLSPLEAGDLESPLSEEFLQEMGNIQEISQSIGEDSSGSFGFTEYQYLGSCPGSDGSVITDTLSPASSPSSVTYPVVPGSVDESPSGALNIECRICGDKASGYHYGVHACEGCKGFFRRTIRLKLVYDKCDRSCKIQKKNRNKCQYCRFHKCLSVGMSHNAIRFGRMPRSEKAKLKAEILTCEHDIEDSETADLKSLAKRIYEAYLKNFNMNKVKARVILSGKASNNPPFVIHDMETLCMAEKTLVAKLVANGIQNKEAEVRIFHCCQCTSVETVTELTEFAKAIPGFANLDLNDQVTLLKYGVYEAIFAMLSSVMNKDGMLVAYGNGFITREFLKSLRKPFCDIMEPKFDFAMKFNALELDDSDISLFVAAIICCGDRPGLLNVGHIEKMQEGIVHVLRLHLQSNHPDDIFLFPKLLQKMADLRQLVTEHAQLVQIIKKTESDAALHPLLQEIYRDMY

Take `CC1=CC[C@H](C(C)C)C=C1`: the Potency in assay [1] was 39.8 µM (active).
Same read-out and setting: to `CCCCC/C=C/C(=O)CCc1ccc(O)c(OC)c1` belongs 7.08 µM (active).
With `CC1=C2[C@H](/C=C(\C)C(=O)O)CC[C@@H](C)[C@H]2CC1`, the Potency in [2] and in assay [3] was > 92 µM (inactive) in each case. Also, the Potency entry in assay [4] was “inactive”. Further, the outcome in [5] was inactive. Also, the max response in assay [6] was 26.2%; in assay [8], 14.9% (inactive); in assay [9] it was -0.329% (inactive); in assay [10], 5.67% (inactive). For the same compound, the activation in assay [7] is 0.0877% (inactive).
Turning to `O=C(OC[C@H]1O[C@@H](OC(=O)c2cc(O)c(O)c(O)c2)[C@H](OC(=O)c2cc(O)c(O)c(O)c2)[C@@H](OC(=O)c2cc(O)c(O)c(O)c2)[C@@H]1O)c1cc(O)c(O)c(O)c1`, the Potency in assay [1] was 3.98 µM (active).
`CO[C@H]1/C=C\O[C@@]2(C)Oc3c(C)c(O)c4c(O)c(c5c(c4c3C2=O)=NC2(CCN(CC(C)C)CC2)N=5)NC(=O)/C(C)=C\C=C/[C@H](C)[C@H](O)[C@@H](C)[C@@H](O)[C@@H](C)[C@H](OC(C)=O)[C@@H]1C`: the Potency result in assay [11] was “inactive”.
As for `O=C(CCc1cc(=O)[nH]o1)N[C@H](C1CCNCC1)C1CC(O)C1` (some centres not stated), the Potency entry in assay [11] is “inactive”.
`CN(C)C(=O)c1ccc(-c2ccc3ncnc(Nc4ccc(F)cc4)c3c2)cc1`: the Potency in assay [12] was > 11.4 µM (inactive); in assay [13], 20 µM (active); in assay [14], > 46 µM (inactive). Moreover, in assay [15], the Potency entry is “inactive”. In [16], the compound was classed as inactive.
As to `COCCn1c(=O)c(-c2cccs2)nc2cnc(N3CCNCC3)nc21`, the Potency was > 11.4 µM (inactive) in [12] and 3.98 µM (active) in assay [13]. The Potency entry in [15] is “inactive”. For the same compound, in [16], the result was inactive.
Regarding `COC(=O)N(C)Cc1cccc(N2CCN(C(c3ccccc3)c3ccccc3)CC2)c1`, the Potency entry in assay [11] is “inactive”.
Turning to `N#Cc1ncccn1`, the Potency result in assay [11] is “inactive”.
As to `CNc1ncncc1-c1ccccc1CN(C)C`, the Potency is > 11.4 µM (inactive) in assay [12] and > 46 µM (inactive) in assay [14]. For the same compound, the activity change, negative = inhibition in [17] is 7.24% (inactive); in [18], -28.4% (inactive). For the same compound, the Potency result in assay [15] and in assay [19] was “inactive” each time.
On to `CN1CCc2cc(Nc3ncc(C4CC4)c(NCCCNC(=O)C4CCC4)n3)ccc2C1`, for which the Potency entry in assay [11] was “inactive”.
On the same count and under the same terms, for `OCCN1CCN(C(c2ccc(Cl)cc2Cl)c2sc3nc(-c4ccco4)nn3c2O)CC1` (configuration not stated) the value was “inactive”.
On to `Cc1nc2cnc(N3CCOCC3)nc2n(CCc2ccccc2)c1=O`, for which the Potency in [12] was > 11.4 µM (inactive). In [18], the activity change, negative = inhibition is 15.3% (inactive).
In the case of `C/C=C(/C)C(=O)O[C@@H]1c2cc(OC)c(OC)c(OC)c2-c2c(cc3c(c2OC)OCO3)C[C@H](C)[C@]1(C)O`, in assay [11], the Potency entry was “inactive”.
As to `CN(Cc1ccccc1)C(=O)[C@H](NC(=O)c1cc2cc(NC(=O)c3ccccc3-c3ccc(C(F)(F)F)cc3)ccc2n1C)c1ccccc1`, the Potency result in assay [11] was “inactive”.
